Screen size: about 5,500 compounds; about 2,000 (36%) were called active. Roughly 18% stayed inconclusive and do not appear here. Cut-off read from the data, not from the text of the source: active = normalized growth mostly below about 0.91 (no sharp cut-off); inconclusive = no clear call, values can overlap the other calls; inactive = mostly above about 0.92. This is one part of the list.
Test: chemical genetic growth profiling, strain panel (AID 1159580);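 note: tested at 20 µM; growth read once vehicle control cultures reached saturation at 30 °C; 1 = growth at the plate median or of vehicle wells; lower values mean less growth of the strain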
Conditions: growth OD
[1] = S. cerevisiae deletion strains, locus YDR150W, strain NUM1, hits give low values
[2] = S. cerevisiae deletion strains, locus YJR075W, strain HOC1, hits give low values
[3] = S. cerevisiae deletion strains, locus YNL322C, strain KRE1, hits give low values
[4] = S. cerevisiae deletion strains, locus YPL241C, strain CIN2, hits give low values
[5] = S. cerevisiae deletion strains, locus YHR030C, strain SLT2, hits give low values
[6] = S. cerevisiae deletion strains, locus YJL187C, strain SWE1, hits give low values

Measured: normalized growth

NC(CCP(=O)(O)O)C(=O)O (stereo not given)
inactive: S. cerevisiae deletion strains, locus YAL040C, strain CLN3, hits give low values 1.01 | S. cerevisiae deletion strains, locus YCL061C, strain MRC1 (second series), hits give low values 1 | [1] 1.01 | S. cerevisiae deletion strains, locus YDR363W, strain ESC2, hits give low values 0.988 | S. cerevisiae deletion strains, locus YER002W, strain NOP16, hits give low values 1.02 | [2] 0.992 | S. cerevisiae deletion strains, locus YNL175C, strain NOP13, hits give low values 1 | S. cerevisiae deletion strains, locus YNL197C, strain WHI3, hits give low values 0.983 | S. cerevisiae deletion strains, locus YNL224C, strain SQS1, hits give low values 0.989 | [3] 0.986 | S. cerevisiae deletion strains, locus YOR083W, strain WHI5 (second series), hits give low values 1.01 | [4] 1

CC(C)(C)S(=O)(=O)c1cnc(N)nc1N
inactive: S. cerevisiae deletion strains, locus YAL013W, strain DEP1, hits give low values 1.03 | S. cerevisiae deletion strains, locus YBR229C, strain ROT2, hits give low values 1.01 | S. cerevisiae deletion strains, locus YDL101C, strain DUN1, hits give low values 1 | [1] 0.969 | S. cerevisiae deletion strains, locus YEL061C, strain CIN8, hits give low values 0.993 | S. cerevisiae deletion strains, locus YGR078C, strain PAC10, hits give low values 1.01 | S. cerevisiae deletion strains, locus YGR229C, strain SMI1, hits give low values 1.01 | [5] 1.07 | S. cerevisiae deletion strains, locus YHR087W, strain rtc3, hits give low values 1 | [6] 1.02 | S. cerevisiae deletion strains, locus YJR043C, strain POL32, hits give low values 0.985 | [2] 1.01 | S. cerevisiae deletion strains, locus YKL190W, strain CNB1, hits give low values 1 | S. cerevisiae deletion strains, locus YLR039C, strain RIC1, hits give low values 1.05 | S. cerevisiae deletion strains, locus YLR058C, strain SHM2 (second series), hits give low values 1.01 | S. cerevisiae deletion strains, locus YLR085C, strain ARP6, hits give low values 1.05 | S. cerevisiae deletion strains, locus YLR262C, strain YPT6, hits give low values 1.06 | S. cerevisiae deletion strains, locus YML094W, strain GIM5, hits give low values 1.01 | S. cerevisiae deletion strains, locus YMR219W, strain ESC1, hits give low values 1.01 | S. cerevisiae deletion strains, locus YMR263W, strain SAP30, hits give low values 0.986 | S. cerevisiae deletion strains, locus YNL153C, strain GIM3, hits give low values 1 | S. cerevisiae deletion strains, locus YNL298W, strain CLA4 (second series), hits give low values 1.04 | [3] 1.02 | S. cerevisiae deletion strains, locus YNR030W, strain Alg12, hits give low values 1.03 | S. cerevisiae deletion strains, locus YPL055C, strain LGE1, hits give low values 0.972 | [4] 1.02 | S. cerevisiae deletion strains, locus YPR135W, strain CTF4, hits give low values 1.03 | S. cerevisiae strains, strain wild type, hits give low values 1.01

CC1CC(OC(=O)c2ccccc2O)CC(C)(C)C1 (stereo not given)
inactive: S. cerevisiae deletion strains, locus YAL021C, strain ccr4, hits give low values 0.977 | S. cerevisiae deletion strains, locus YAL026C, strain drs2, hits give low values 0.989 | S. cerevisiae deletion strains, locus YAL030W, strain snc1, hits give low values 0.985 | S. cerevisiae deletion strains, locus YBL061C, strain skt5, hits give low values 0.97 | S. cerevisiae deletion strains, locus YBR009C, strain hhf1, hits give low values 0.914 | S. cerevisiae deletion strains, locus YBR023C, strain chs3, hits give low values 0.974 | S. cerevisiae deletion strains, locus YBR171W, strain sec66, hits give low values 0.987 | S. cerevisiae deletion strains, locus YBR231C, strain swc5, hits give low values 0.961 | S. cerevisiae deletion strains, locus YBR279W, strain paf1, hits give low values 0.98 | S. cerevisiae deletion strains, locus YCL011C, strain gbp2, hits give low values 0.969 | S. cerevisiae deletion strains, locus YCL016C, strain dcc1, hits give low values 0.991 | S. cerevisiae deletion strains, locus YCL061C, strain MRC1, hits give low values 0.983 | S. cerevisiae deletion strains, locus YCL069W, strain vba3, hits give low values 0.987 | S. cerevisiae deletion strains, locus YCR088W, strain abp1, hits give low values 0.99 | S. cerevisiae deletion strains, locus YDL005C, strain med2, hits give low values 0.968 | S. cerevisiae deletion strains, locus YDL040C, strain nat1, hits give low values 0.983 | S. cerevisiae deletion strains, locus YDR001C, strain nth1, hits give low values 0.984 | S. cerevisiae deletion strains, locus YDR069C, strain doa4, hits give low values 0.943 | S. cerevisiae deletion strains, locus YDR137W, strain rgp1, hits give low values 0.922 | S. cerevisiae deletion strains, locus YDR159W, strain sac3, hits give low values 0.977 | S. cerevisiae deletion strains, locus YDR195W, strain ref2 0.968 | S. cerevisiae deletion strains, locus YDR297W, strain sur2, hits give low values 0.973 | S. cerevisiae deletion strains, locus YDR334W, strain swr1, hits give low values 0.985 | S. cerevisiae deletion strains, locus YDR335W, strain msn5, hits give low values 0.992 | S. cerevisiae deletion strains, locus YDR392W, strain spt3, hits give low values 0.89 | S. cerevisiae deletion strains, locus YEL003W, strain gim4, hits give low values 0.974 | S. cerevisiae deletion strains, locus YEL037C, strain rad23, hits give low values 0.987 | S. cerevisiae deletion strains, locus YEL061C, strain CIN8 (second series), hits give low values 0.965 | S. cerevisiae deletion strains, locus YER015W, strain faa2, hits give low values 0.975 | S. cerevisiae deletion strains, locus YER016W, strain bim1, hits give low values 0.982 | S. cerevisiae deletion strains, locus YER111C, strain swi4, hits give low values 0.985 | S. cerevisiae deletion strains, locus YER155C, strain BEM2 (second series), hits give low values 0.982 | S. cerevisiae deletion strains, locus YFR010W, strain ubp6, hits give low values 0.971 | S. cerevisiae deletion strains, locus YGL167C, strain pmr1, hits give low values 0.962 | S. cerevisiae deletion strains, locus YGL173C, strain kem1, hits give low values 0.967 | S. cerevisiae deletion strains, locus YGL227W, strain vid30, hits give low values 0.978 | S. cerevisiae deletion strains, locus YGL240W, strain doc1, hits give low values 0.933 | S. cerevisiae deletion strains, locus YGL253W, strain hxk2, hits give low values 1 | S. cerevisiae deletion strains, locus YHR013C, strain ard1, hits give low values 0.865 | S. cerevisiae deletion strains, locus YHR027C, strain rpn1, hits give low values 0.989 | [5] 0.94 | S. cerevisiae deletion strains, locus YHR079C, strain IRE1, hits give low values 0.958 | S. cerevisiae deletion strains, locus YHR142W, strain chs7, hits give low values 0.978 | S. cerevisiae deletion strains, locus YJL092W, strain hpr5, hits give low values 0.985 | S. cerevisiae deletion strains, locus YJL095W, strain BCK1 (second series), hits give low values 0.993 | S. cerevisiae deletion strains, locus YJL095W, strain BCK1, hits give low values 1.01 | S. cerevisiae deletion strains, locus YJL115W, strain asf1, hits give low values 1 | S. cerevisiae deletion strains, locus YJL129C, strain trk1, hits give low values 0.896 | S. cerevisiae deletion strains, locus YJL154C, strain vps35, hits give low values 0.987 | S. cerevisiae deletion strains, locus YJL164C, strain tpk1, hits give low values 0.97 | S. cerevisiae deletion strains, locus YJL166W, strain qcr8, hits give low values 0.943 | [6] 0.974 | S. cerevisiae deletion strains, locus YJR066W, strain TOR1, hits give low values 0.943 | S. cerevisiae deletion strains, locus YKL160W, strain elf1, hits give low values 0.993 | S. cerevisiae deletion strains, locus YKR026C, strain gcn3, hits give low values 0.953 | S. cerevisiae deletion strains, locus YKR091W, strain srl3, hits give low values 0.981 | S. cerevisiae deletion strains, locus YLL001W, strain dnm1, hits give low values 1.01 | S. cerevisiae deletion strains, locus YLL026W, hits give low values 0.98 | S. cerevisiae deletion strains, locus YLL041C, strain sdh2, hits give low values 0.989 | S. cerevisiae deletion strains, locus YLR027C, strain aat2, hits give low values 0.972 | S. cerevisiae deletion strains, locus YLR113W, strain HOG1, hits give low values 1 | S. cerevisiae deletion strains, locus YLR221C, strain rsa3, hits give low values 0.925 | S. cerevisiae deletion strains, locus YLR258W, strain gsy2, hits give low values 0.97 | S. cerevisiae deletion strains, locus YLR262C, strain YPT6 (second series), hits give low values 0.904 | S. cerevisiae deletion strains, locus YLR320W, strain mms22, hits give low values 0.952 | S. cerevisiae deletion strains, locus YLR342W, strain FKS1, hits give low values 0.949 | S. cerevisiae deletion strains, locus YLR357W, strain rsc2, hits give low values 0.975 | S. cerevisiae deletion strains, locus YLR370C, strain arc18, hits give low values 0.978 | S. cerevisiae deletion strains, locus YLR384C, strain iki3, hits give low values 0.997 | S. cerevisiae deletion strains, locus YML120C, strain ndi1, hits give low values 0.987 | S. cerevisiae deletion strains, locus YMR058W, strain fet3, hits give low values 0.981 | S. cerevisiae deletion strains, locus YMR125W, strain sto1, hits give low values 0.975 | S. cerevisiae deletion strains, locus YMR129W, hits give low values 0.998 | S. cerevisiae deletion strains, locus YMR205C, strain PFK2, hits give low values 0.906 | S. cerevisiae deletion strains, locus YMR231W, strain pep5, hits give low values 1 | S. cerevisiae deletion strains, locus YNL071W, strain lat1, hits give low values 0.974 | S. cerevisiae deletion strains, locus YNL183C, strain NPR1, hits give low values 0.947 | S. cerevisiae deletion strains, locus YNL209W, strain ssb2, hits give low values 0.983 | S. cerevisiae deletion strains, locus YNL248C, strain rpa49, hits give low values 0.989 | S. cerevisiae deletion strains, locus YNL322C, strain KRE1 (second series), hits give low values 0.99 | S. cerevisiae deletion strains, locus YNR049C, strain mso1, hits give low values 0.982 | S. cerevisiae deletion strains, locus YOR001W, strain rrp6, hits give low values 0.996 | S. cerevisiae deletion strains, locus YOR070C, strain gyp1, hits give low values 0.989 | S. cerevisiae deletion strains, locus YOR080W, strain dia2, hits give low values 0.968 | S. cerevisiae deletion strains, locus YOR083W, strain WHI5, hits give low values 1 | S. cerevisiae deletion strains, locus YOR106W, strain vam3, hits give low values 0.951 | S. cerevisiae deletion strains, locus YOR231W, strain MKK1, hits give low values 0.958 | S. cerevisiae deletion strains, locus YOR265W, strain rbl2, hits give low values 0.989 | S. cerevisiae deletion strains, locus YOR270C, strain vph1, hits give low values 0.977 | S. cerevisiae deletion strains, locus YOR290C, strain snf2, hits give low values 0.915 | S. cerevisiae deletion strains, locus YPL051W, strain arl3, hits give low values 1.01 | S. cerevisiae deletion strains, locus YPL078C, strain atp4, hits give low values 0.995 | S. cerevisiae deletion strains, locus YPL106C, strain sse1, hits give low values 0.974 | S. cerevisiae deletion strains, locus YPL240C, strain hsp82, hits give low values 0.958 | S. cerevisiae deletion strains, locus YPL256C, strain CLN2, hits give low values 0.94

— PubChem BioAssay AID1159580 (chemical genetic matrix, 2015)
